{"source": "ChEMBL document CHEMBL3988442", "about": "“University of Dundee, Small-Polar-MMV Screening Library” (2021)", "data": [{"target": "AMP-activated protein kinase, AMPK (Homo sapiens) (UniProt P54646+O43741+P54619+Q9UGJ0+Q9Y478+Q13131+Q9UGI9)", "test": "AMP-dependent Kinase enzyme assay. An in vitro enzyme assay that detects ADP turnover that is directly proportional to AMPK activity. This uses naive AMPK that is activated during the assay with MK-8722", "format": "functional", "parameters": "scale not given: direction of the effect not stated beside the values", "conditions": "30 µM", "units": {"Percent Effect": "%"}, "values": [{"smiles": "CN(Cc1cc(Br)c2c(c1)OCO2)Cc1cscn1", "Percent Effect": -9.1}, {"smiles": "CS(=O)(=O)N1CCN(c2cc(N3CCCC3CO)ncn2)CC1", "note": "(centres undefined)", "Percent Effect": -5.51}, {"smiles": "c1ccc(Cc2noc(-c3ccc(NCC4CCCCO4)nc3)n2)cc1", "note": "(centres undefined)", "Percent Effect": 3.99}, {"smiles": "CC(C)(C)OC(=O)N[C@H]1CCN(c2cncc(Br)c2)C1", "Percent Effect": 6.52}, {"smiles": "Cc1ccc(OCc2occc2C(=O)N2C[C@@H]3[C@@H](CN(C)C)[C@@H]3C2)cc1", "Percent Effect": 14}, {"smiles": "CC(NCc1ccnc(OC2CCC2)c1)c1cnn(C)c1", "note": "(centres undefined)", "Percent Effect": 6.18}, {"smiles": "O=C(NCC1CCCO1)Nc1nnc(C(F)(F)F)s1", "note": "(centres undefined)", "Percent Effect": 3.01}, {"smiles": "O=C(CCn1cnnn1)N1CCCC(CO)(CCc2ccccc2)C1", "note": "(centres undefined)", "Percent Effect": 6.31}, {"smiles": "CNC(=O)CCOC(=O)c1cccc(-n2ccc(C(F)(F)F)n2)c1", "Percent Effect": 3.59}, {"smiles": "Cc1ccc(C(=O)NCCN2CCOCC2)cc1N(C)S(C)(=O)=O", "Percent Effect": 4.72}, {"smiles": "CC(C)C(C(N)=O)c1cccc(Cl)c1", "note": "(centres undefined)", "Percent Effect": -2.67}, {"smiles": "CCc1nc2n(n1)CC(NCC1=Cc3ccc(OC)cc3OC1)CC2", "note": "(centres undefined)", "Percent Effect": 8.35}, {"smiles": "CCNC(=O)c1ccc(NC(=O)N(C)Cc2cc(C)on2)c(C)c1", "Percent Effect": 10.2}, {"smiles": "COc1ccc(F)cc1CN(CC(N)=O)C(C)C", "Percent Effect": -8.18}, {"smiles": "CCc1cc(NC(CCO)c2ccc(OC)cc2)n2nccc2n1", "note": "(centres undefined)", "Percent Effect": 2.19}, {"smiles": "Cc1cc(C)nc(N2CCCC(C)(c3[nH]ncc3C(=O)N(C)C)C2)n1", "note": "(centres undefined)", "Percent Effect": 4.6}, {"smiles": "CCOCC(=O)N1CCC(C)(c2nccs2)CC1", "Percent Effect": 6.62}, {"smiles": "COc1ccc(CNC(C)c2cnn(C)c2)cc1OC1CCCC1", "note": "(centres undefined)", "Percent Effect": 8.55}, {"smiles": "NS(=O)(=O)c1ccc(N2CCN(CCCc3cn[nH]c3)CC2)cc1", "Percent Effect": -5.73}, {"smiles": "COCCNc1ccc(CC2CCCN(c3ncccn3)C2)nn1", "note": "(centres undefined)", "Percent Effect": 6.13}, {"smiles": "CC(CC(=O)c1ccccc1)NC(=O)c1ccon1", "note": "(centres undefined)", "Percent Effect": 8.5}, {"smiles": "CCN(CCNC(=O)Nc1nnc(C)s1)C(=O)OC(C)(C)C", "Percent Effect": -0.666}, {"smiles": "O=C(NCc1nnc2n1CCC2)c1cn(-c2cccc(Br)c2)nn1", "Percent Effect": 2.86}, {"smiles": "COCCCC1CCCN(Cc2c(C)ccc3ncccc23)C1", "note": "(centres undefined)", "Percent Effect": -4.38}, {"smiles": "CCc1cc(=O)[nH]c(-c2ccc(NCCC(C)O)nc2)n1", "note": "(centres undefined)", "Percent Effect": -6.17}, {"smiles": "Cc1ccc(C2CSCCN2CCS(C)(=O)=O)cc1", "note": "(centres undefined)", "Percent Effect": -3.45}, {"smiles": "CN(Cc1n[nH]c2c1CCC2)C(=O)c1cc(-c2cccn2C)n[nH]1", "Percent Effect": -16.6}, {"smiles": "C[C@@H](N)C(=O)N1CCC(c2[nH]ncc2-c2ccccc2)CC1", "Percent Effect": -8.89}, {"smiles": "CN1CCC(NC(=O)c2cc(F)cc(Cl)c2O)C1=O", "note": "(centres undefined)", "Percent Effect": 11.4}, {"smiles": "CCOC(=O)CC1CCCCN1C(=O)c1cccc2ccnn12", "note": "(centres undefined)", "Percent Effect": -6.64}, {"smiles": "CCC[C@H]1CN(Cc2cc(C#N)n(C)c2C)C[C@@H]1NS(=O)(=O)CC", "Percent Effect": -157}, {"smiles": "CC(C)c1noc(C(C)N2CCN(Cc3nc4ccccc4[nH]3)CC2)n1", "note": "(centres undefined)", "Percent Effect": -0.358}, {"smiles": "CCN(C)S(=O)(=O)N1CCC(C(O)c2ccc(Cl)cc2)CC1", "note": "(centres undefined)", "Percent Effect": 1.46}, {"smiles": "COc1ccc(C2(C(=O)N3CC(c4cccnc4)C3)CC2(C)C)cc1", "note": "(centres undefined)", "Percent Effect": -5.88}, {"smiles": "Cc1nnc(-c2cccc(C#N)c2)n1C1CCCN(C(C)C)C1=O", "note": "(centres undefined)", "Percent Effect": 4.62}, {"smiles": "CN(Cc1cc(Br)cn1C)C(=O)Cc1cccnc1", "Percent Effect": -10.2}, {"smiles": "COc1cccc2c1OCC(Cc1cc(C(N)=O)ccn1)C2", "note": "(centres undefined)", "Percent Effect": -13}, {"smiles": "CCc1nnc(NC(=O)c2c3c(nn2C2CCS(=O)(=O)C2)CCC3)s1", "note": "(centres undefined)", "Percent Effect": -8.02}, {"smiles": "Cc1cc(CN2CCC(C3CCN(CCc4ccccc4)C3)CC2)[nH]n1", "note": "(centres undefined)", "Percent Effect": -5.07}]}]}
